Laboratory results taken from the supplement of paper PMC3545927.
Some of the results follow. How many sequences the whole screen found active is unknown.

Target: furin, P09958
Experiment: furin cleavage Z-score vs untreated control; higher = more cleavage, active = 3.5 or more, inactive = 1 or less, 8 variable residues between constant flanks
Method in brief: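 The cleavage Z-score is the log read count relative to furin-free reactions, lowess-adjusted and scaled by median absolute deviation. Counts came from sequencing DNA released from bead-bound 8-mer peptide–cDNA fusions after digestion with purified furin for 7.5, 15 or 30 min.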
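Also: purified furin at 1:10 enzyme:substrate in 50 mM HEPES pH 7.5.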

Chain of furin, P09958 (P09958 whole entry): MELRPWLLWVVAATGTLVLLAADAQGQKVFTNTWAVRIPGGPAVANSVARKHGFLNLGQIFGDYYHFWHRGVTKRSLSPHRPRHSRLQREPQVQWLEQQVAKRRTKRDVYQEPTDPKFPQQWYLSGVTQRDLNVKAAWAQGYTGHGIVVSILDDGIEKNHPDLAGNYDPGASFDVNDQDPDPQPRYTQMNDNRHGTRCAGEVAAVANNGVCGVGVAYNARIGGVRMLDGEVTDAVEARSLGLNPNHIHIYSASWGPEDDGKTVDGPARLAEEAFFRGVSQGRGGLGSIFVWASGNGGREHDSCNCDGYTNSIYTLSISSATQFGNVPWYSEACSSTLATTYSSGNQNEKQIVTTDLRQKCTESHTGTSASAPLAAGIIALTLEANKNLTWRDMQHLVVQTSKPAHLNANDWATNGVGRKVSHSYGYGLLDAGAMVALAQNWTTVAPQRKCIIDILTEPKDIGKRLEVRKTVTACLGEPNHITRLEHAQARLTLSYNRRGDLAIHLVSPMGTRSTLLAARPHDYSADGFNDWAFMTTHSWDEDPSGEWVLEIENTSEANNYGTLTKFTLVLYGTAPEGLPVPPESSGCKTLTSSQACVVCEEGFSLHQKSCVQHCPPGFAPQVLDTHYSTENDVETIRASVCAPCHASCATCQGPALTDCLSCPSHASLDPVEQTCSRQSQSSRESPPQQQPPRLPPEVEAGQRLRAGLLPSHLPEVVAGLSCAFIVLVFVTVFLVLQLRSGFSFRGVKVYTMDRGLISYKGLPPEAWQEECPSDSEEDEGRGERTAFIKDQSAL

Sequence	furin cleavage Z-score (7.5 min)	furin cleavage Z-score (15 min)	furin cleavage Z-score (30 min)
CASDPCSAHLAGNASASA [HC2491]	-0.0824 (inactive)	0.0077 (inactive)	0.561 (inactive)
CAFTPCSAHLAGNASASA [HC2467]	-2.12 (inactive)	-1.48 (inactive)	-1.08 (inactive)
CATTPCSKSWAGNASASA [HC1894]	0.86 (inactive)	-0.828 (inactive)	1.43
CALVGAPLGGAGNASASA [HC230]	0.473 (inactive)	0.0326 (inactive)	-0.438 (inactive)
CARSTRDVQAAGNASASA [FS-3212]	6.84 (active)	7.38 (active)	6.15 (active)
CAWLIRRRRSAGNASASA [FS-1180]	13.7 (active)	13.5 (active)	11.2 (active)
CAEYPCHRPSAGNASASA [HC2329]	-1.31 (inactive)	-1.61 (inactive)	0.059 (inactive)
CAFYNRRRRSAGNASASA [FS-528]	10.4 (active)	10.5 (active)	8.75 (active)
CAWWRRRRRSAGNASASA [FS-1503]	12.2 (active)	12.2 (active)	8.61 (active)
CADLARHYKSAGNASASA [FS-982]	1.07	-0.538 (inactive)	-1.88 (inactive)
CAYKGVWRVDAGNASASA [HC1168]	-0.715 (inactive)	-0.703 (inactive)	0.326 (inactive)
CAHFLSQTKQAGNASASA [HC946]	-1.62 (inactive)	-0.0771 (inactive)	0.398 (inactive)
CASTPCSAHYAGNASASA [HC2569]	-0.833 (inactive)	0.198 (inactive)	0.946 (inactive)
CATTRVRRRSAGNASASA [FS-1100]	8.61 (active)	10.7 (active)	6.67 (active)
CAVFGPLWILAGNASASA [HC608]	-0.487 (inactive)	-1.14 (inactive)	-0.989 (inactive)
CARRLRDQEAAGNASASA [FS-1781]	0.143 (inactive)	-1.21 (inactive)	-0.196 (inactive)
CARTPRSSSAAGNASASA [FS-2833]	0.99 (inactive)	-0.243 (inactive)	2.32
CARRPRHLSAAGNASASA [FS-1837]	5.27 (active)	4.94 (active)	5.51 (active)
CARRPRRVIAAGNASASA [FS-2179]	-0.112 (inactive)	2.08	3.81 (active)
CARTPREVEAAGNASASA [FS-2467]	1.78	1.61	4.16 (active)
CARRPQDVKFAGNASASA [HC169]	-0.409 (inactive)	-1.01 (inactive)	-0.285 (inactive)
CARRPRQKEAAGNASASA [FS-2782]	0.0199 (inactive)	-1.9 (inactive)	-0.838 (inactive)
CARRPRRVEAAGNASASA [FS-1921]	1.67	1.82	3.69 (active)
CAALMTGYTGAGNASASA [HC880]	-1.03 (inactive)	-2.97 (inactive)	-0.313 (inactive)

Sequence	furin cleavage Z-score (7.5 min)	furin cleavage Z-score (15 min)	furin cleavage Z-score (30 min)
CAEFVVCCSMAGNASASA [HC2127]	-1.01 (inactive)	0.711 (inactive)	-0.748 (inactive)
CASTNCSAHLAGNASASA [HC2521]	1.3	-0.319 (inactive)	0.484 (inactive)
CAESYSSMPPAGNASASA [HC1352]	0.813 (inactive)	-0.573 (inactive)	-0.906 (inactive)
CAMDVVCCSMAGNASASA [HC2106]	-0.103 (inactive)	-0.752 (inactive)	-0.482 (inactive)
CARDWAHNGLAGNASASA [HC639]	0.358 (inactive)	-0.707 (inactive)	0.626 (inactive)
CARGKRYSYKAGNASASA [FS-2019]	0.222 (inactive)	0.712 (inactive)	1.19
CARGKRHATKAGNASASA [FS-2015]	7.59 (active)	7.53 (active)	7.79 (active)
CARGKRRREKAGNASASA [FS-2017]	-0.00549 (inactive)	-0.584 (inactive)	-1.52 (inactive)
CARGKRQATAAGNASASA [FS-2016]	7.14 (active)	9.61 (active)	6.1 (active)
CAQRKRGGTAAGNASASA [WN1]	-1.04 (inactive)	0.079 (inactive)	-0.249 (inactive)
CAGERCDLEDAGNASASA [HC485]	0.0125 (inactive)	-0.597 (inactive)	0.387 (inactive)
CASSYGFQYSAGNASASA [HC1465]	1.75	0.0331 (inactive)	-0.209 (inactive)
CATTPCSGSMAGNASASA [HC1926]	-0.191 (inactive)	0.357 (inactive)	-1.65 (inactive)
CAARDQLEQAAGNASASA [HC1588]	1.26	0.408 (inactive)	-0.23 (inactive)
CAVPPRRKKSAGNASASA [FS-736]	3.36	2.71	4.45 (active)
CAMIHRFWKSAGNASASA [FS-1376]	0.282 (inactive)	-1.21 (inactive)	-1.26 (inactive)
CATGSPITYSAGNASASA [HC804]	-0.202 (inactive)	-0.337 (inactive)	-0.568 (inactive)
CAIFSRVKKSAGNASASA [FS-802]	3.99 (active)	2.87	3.95 (active)
CALKHRVKKSAGNASASA [FS-1358]	8.56 (active)	10.2 (active)	8.6 (active)
CASFDRKKKSAGNASASA [FS-1485]	-0.34 (inactive)	-0.366 (inactive)	-0.05 (inactive)
CAIFSRCARSAGNASASA [FS-1343]	0.568 (inactive)	0.619 (inactive)	1.19
CANAHRDKKSAGNASASA [FS-831]	-0.25 (inactive)	-0.94 (inactive)	-2.16 (inactive)
CAKGSRRKKSAGNASASA [FS-39]	5.36 (active)	4.72 (active)	4.1 (active)
